# Screening results deposited in PubChem by Corson Lab, School of Medicine, Indiana University.
# FECH block: human FECH heme synthesis enzyme inhibition | purified FECH, Ni-mesoporphyrin absorbance 550 nm | calls only at 10 µM (by protocol) | actives 3.3% (n = 20,000) | AID 1671448;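 active = enzyme reaction rate more than 3 SD below the solvent-only control wells on the same plate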;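 also: lower slope than DMSO wells means FECH inhibition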
# Target sequence (P22830 whole entry, looked up): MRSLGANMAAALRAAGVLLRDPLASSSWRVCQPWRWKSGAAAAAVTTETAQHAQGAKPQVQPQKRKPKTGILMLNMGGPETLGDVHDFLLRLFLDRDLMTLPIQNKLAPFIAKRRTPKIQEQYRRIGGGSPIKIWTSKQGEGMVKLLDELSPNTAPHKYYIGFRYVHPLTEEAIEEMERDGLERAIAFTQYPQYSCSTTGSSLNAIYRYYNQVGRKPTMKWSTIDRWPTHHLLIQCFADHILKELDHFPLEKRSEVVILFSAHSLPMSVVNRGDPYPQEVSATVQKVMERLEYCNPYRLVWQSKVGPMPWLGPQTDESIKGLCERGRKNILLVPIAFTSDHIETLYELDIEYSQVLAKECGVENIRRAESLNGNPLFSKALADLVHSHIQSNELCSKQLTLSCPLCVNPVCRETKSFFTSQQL
# * marks the source's active call; other numbers are inactive results; i = inactive; + = active, no number. This excerpt belongs to a sample that is enriched for hits.
SMILES,FECH block
Cc1ccc2oc(C(=O)N(C)Cc3nc(-c4ccncc4)no3)cc2c1,i
COc1cccc(Cn2c(CNC(=O)c3cccc(OC)c3)nc3cccnc32)c1,i
Cc1ccc(NCc2nc3nc4c(c(=O)n3[nH]2)CCC4)cc1Cl,+
Cc1nc(CN2CCN(C(=O)c3cnn(Cc4ccccc4)c3)CC2)no1,+
CCC(=O)Nc1ccccc1-c1nnc(SCC(=O)Nc2ccc(C)c(Cl)c2)[nH]c1=O,i
CCn1cc(CN(Cc2sc(C)nc2C)C(C)C)cn1,i
O=C(CN1c2ccc(F)cc2-c2ccccc2S1(=O)=O)NCCCn1ccnc1,i
COc1ccc(CNS(=O)(=O)c2ccc(C(=O)N(C)C)s2)cc1,i
O=C(NC1CCCC1)N1CCC(n2cnc3cccnc32)CC1,+
CCc1ccc2c(c1)-c1ccccc1S(=O)(=O)N2CC(=O)NCc1cccnc1,+
O=c1cc(CN2CCc3ccccc3C2)nc2nc(NCc3ccccc3)[nH]n12,i
CCC(C)NC(=O)c1ccc(Cn2c(=O)c3cc(OC)c(OC)cc3n(CC(N)=O)c2=O)cc1 (configuration not stated),i
CC(C(=O)N(Cc1cnn(C)c1)C1CC1)n1cccc1 (configuration not stated),i
COc1ccc(C(=O)Nc2ccccc2Sc2c(C)c(C)nc3ncnn23)cc1,+
Cc1ccc(Nc2c(-c3ccc4c(c3)CCCC4)c(=O)c2=O)c(Cl)c1,i
Cc1ccc(N2C(=O)CCS2(=O)=O)cc1S(=O)(=O)N1CCN(c2ccccn2)CC1,i
Cn1nnc2cc(C(=O)NCc3ccccc3-n3ccnc3)ccc21,i
O=c1c2c(nc3nc(CNc4ccc(Cl)cc4)[nH]n13)CCC2,+
O=c1cc(CNc2cccc(C(F)(F)F)c2)nc2nc(NCc3ccc(F)cc3)[nH]n12,i
CCc1cc(N2CCC3(CC2)CNC(=O)O3)nc(N2CCOCC2)n1,i
Cc1ccc(NC(=O)CN2CCN(Cc3ccccc3)S2(=O)=O)cc1C,i
CCc1c(C)nc2ncnn2c1Sc1ccc(NC(=O)NCc2ccc(C)cc2)cc1,+
CC(=O)Nc1ccc(S(=O)(=O)NCc2ccc3[nH]c(C)c(C)c3c2)cc1,i
COc1ccccc1N1CCC(NC(C)c2c(C)nn(C)c2C)CC1 (configuration not stated),i
CCOc1ccc(N(Cc2nc3nc(C)cc(C)n3n2)C(=O)C(C)(C)C)cc1,i
SMILES,FECH block
Cn1c(=O)c(C(=O)Nc2ccc(F)cc2)nc2ccccc21,i
Cc1ccc(C2=CC(c3ccccc3Cl)n3nc(NC(=O)c4ccc(Cl)cc4)nc3N2)cc1 (configuration not stated),i
CCc1cc(C(=O)N2CCc3c(nc(-c4ccncc4)nc3N(C)C)C2)on1,i
O=C(COc1ccc(F)cc1)Nc1cccc(OCc2cc(=O)n3cc(Cl)ccc3n2)c1,i
CCCc1cc(Sc2ccc(NC(=O)c3cccc(OC)c3)cc2)n2ncnc2n1,+
C=C(C)COc1ccc(C(=O)NC(C)Cc2cnccn2)cc1 (configuration not stated),+
Cc1ccc(C)c(NS(=O)(=O)c2cc(C(=O)N3CCCC3)cs2)c1,+
O=C(CCCc1cn[nH]c1)NC1CC(=O)N(Cc2ccc(F)cc2)C1 (configuration not stated),i
Cc1ccccc1CNS(=O)(=O)c1cc(C(=O)N2CCCC2)cs1,i
Cc1ccc(C)c(Nc2c(-c3ccc4c(c3)CCCC4)c(=O)c2=O)c1,+
COc1ncc(-c2c(-c3ccccc3)ncn2CC(C)C)cn1,i
COc1ccc(OC)c(S(=O)(=O)NCCn2c(-c3ccc(F)cc3)nc3cccnc32)c1,i
COc1ccc(CC(=O)NCCn2c(-c3ccccc3)nc3cccnc32)c(Cl)c1,i
O=S(=O)(Nc1nc2n(n1)C(c1ccccc1)C=C(c1ccccc1)N2)c1ccc(Cl)cc1 (configuration not stated),i
CCOc1ccc(N(Cc2nc3nc(C)cc(C)n3n2)C(=O)c2cccc(Cl)c2)cc1,i
Cn1nnc(-c2ccc(C(=O)Nc3cnc4n3CCCC4)cc2)n1,+
Cc1ccc(NC(=O)CN2CCN(Cc3ccc(F)cc3)S2(=O)=O)cc1,i
O=C(CN1C(=O)c2cccnc2Sc2ccccc21)NCCc1ccco1,i
CCNC(=O)[C@@H]1C[C@H](N)CN1Cc1ccccc1OCc1ccccc1,i
O=C(NC1CCCCC1)c1nc[nH]c1C(=O)NCC1CC1,i
COc1ccc(-c2cc(C(=O)Nc3ccc(C)cc3C)[nH]n2)cc1S(N)(=O)=O,i
COc1cccc(Nc2nc(N(C)C)nc3c2cnn3-c2ccccc2)c1,i
CCc1cc(Sc2ccccc2NC(=O)Cc2cccc(OC)c2)n2nc(C)nc2n1,i
CCN1C(=O)C2CCCCN2c2ccc(C(=O)N3CCN(c4ccccc4)CC3)cc21 (configuration not stated),i
CCCc1c(C)nc2ncnn2c1Sc1ccc(NC(=O)Cc2ccc(Cl)cc2)cc1,i
SMILES,FECH block
CCOC(=O)CCc1c(C)nc2nc(CNc3cccc(Cl)c3)[nH]n2c1=O,+
CCc1nc2nc(C)c(NC(=O)Nc3ccc4c(c3)OCCO4)c(=O)n2[nH]1,i
Cc1c(Cl)cccc1NCc1cc(=O)n2[nH]c(-c3ccc(C(C)(C)C)cc3)nc2n1,i
CCc1nc2nc(C)[nH]n2c(=O)c1NC(=O)Nc1cccc(Cl)c1,i
Cc1cc(N(C)C)nc(N2CCN(S(=O)(=O)c3ccccc3)CC2)n1,+
COc1cccc(NCc2nc3nc(C)c(Cc4ccc(Cl)cc4)c(=O)n3[nH]2)c1,+
CCc1[nH]c2ccc(CNC(=O)CCC(F)(F)F)cc2c1C,i
O=C1CC(c2cccc(OCc3ccccn3)c2)c2c(nc3ccccn23)CN1 (configuration not stated),i
Cc1cccc(N2CCN(S(=O)(=O)c3cc(C(=O)N4CCCC4)cs3)CC2C)c1 (configuration not stated),i
CCCn1cnc2nc(CSc3ccccc3NC(=O)c3ccc(F)cc3)cc(=O)n21,+
CCCc1c(C)nc2ncnn2c1Sc1ccc(NC(=O)Cc2ccc(OC)cc2)cc1,i
COc1ccc(Cl)cc1NCc1cc(=O)n2[nH]c(NCc3ccc(F)cc3)nc2n1,i
CC(C)n1cnc2nc(CSc3ccccc3NC(=O)COc3ccc(F)cc3)cc(=O)n21,i
COc1ccccc1-n1nc(C(C)C)nc1CCc1cccnc1,i
CCOc1ccccc1NCc1cc(=O)n2[nH]c(-c3ccc(C(C)(C)C)cc3)nc2n1,i
NS(=O)(=O)c1ccc(NC(=O)Cn2cnc(S(=O)(=O)N3CCc4ccccc43)c2)cc1,i
CSc1cccc(NS(=O)(=O)c2ccc3c(c2)NC(=O)CC(=O)N3)c1,i
O=C(NCC1(c2cccc(F)c2)CCOCC1)c1cn[nH]n1,i
Cc1cccc(NCc2cc(=O)n3[nH]c(-c4ccc(C(C)(C)C)cc4)nc3n2)c1C,i
O=c1cc(CNc2ccccc2F)nc2nc(NCc3ccc(F)cc3)[nH]n12,i
CC(C)n1ncc(NC(=O)Cn2ccc(-c3ccc(C(F)(F)F)cc3)n2)n1,i
Cc1ccccc1-c1nc2nc(CNc3cccc(Cl)c3C)cc(=O)n2[nH]1,i
Cc1ncsc1CN1CCCCC1CCN(C)C (configuration not stated),i
CCOc1ccc(Cn2c(CNS(=O)(=O)c3c(C)noc3C)nc3cccnc32)cc1,i
CCOc1ccc(S(=O)(=O)NCCn2c(-c3ccc(C)cc3)nc3cccnc32)cc1,+
Cc1ccc(C(=O)Nc2nc3n(n2)C(c2c(F)cccc2Cl)C=C(c2ccc(Cl)cc2)N3)cc1 (configuration not stated),i
